# Measurements from the supplement of paper PMC6555819.
# Tests used:
# Experiment in all cases: PBM binding z-score (relative to random genomic background probes); higher = stronger binding; sequences stand for … in GC…GCGATTGACAGCGTAGAATGAAGG
# [1] = test system: FXR:RXRa (NR concentration 270 nM, RXRa partner concentration 90 nM)
# Outline: (§1)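 Scanned fluorescence from custom Agilent 4×180K protein-binding microarrays was regression-normalized. Binding z-scores use random background probes as reference. Ligand-free nuclear receptor dimers were incubated on the arrays for 1 h and detected with antibodies against each partner (one per run).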
# [2] = test system: LXRa:RXRa (NR concentration 270 nM, RXRa partner concentration 90 nM)
# Outline: as §1
# [3] = test system: LXRa homodimer (NR concentration 270 nM)
# Outline: as §1
# [4] = test system: LXRb:RXRa (NR concentration 270 nM, RXRa partner concentration 90 nM)
# Outline: as §1
# [5] = test system: LXRb homodimer (NR concentration 270 nM)
# Outline: as §1
# [6] = test system: PPARa:RXRa (NR concentration 270 nM, RXRa partner concentration 90 nM)
# Outline: as §1
# [7] = test system: PPARg:RXRa (NR concentration 180 nM, RXRa partner concentration 90 nM)
# Outline: as §1
# [8] = test system: PPARg:RXRa 270nM:90nM, anti-RXR (NR concentration 270 nM, RXRa partner concentration 90 nM)
# Outline: as §1
# [9] = test system: PPARg:RXRa 30nM:10nM, anti-RXR (NR concentration 30 nM, RXRa partner concentration 10 nM)
# Outline: as §1
# [10] = test system: PPARg:RXRa 90nM:30nM, anti-RXR (NR concentration 90 nM, RXRa partner concentration 30 nM)
# Outline: as §1
Sequence,PBM binding z-score [1],PBM binding z-score [2],PBM binding z-score [3],PBM binding z-score [4],PBM binding z-score [5],PBM binding z-score [6],PBM binding z-score [7],PBM binding z-score [8],PBM binding z-score [9],PBM binding z-score [10]
TCTCGAAGGACACGAAAGGTCAGAGCTCGACATC,2.94,3.47,2.63,3.26,0.0129,3.58,1.59,3.13,3.42,3.16
ACAGACAGGTGATGATGGTAACTCAGGCTATCAT,0.142,-0.0671,-0.0719,-0.166,-0.2,-0.0535,0.679,-0.301,0.191,0.135
GCGACTGGGGCAACGCAGGTTACCATAAGGTTGG,0.326,0.211,-0.468,0.14,-0.947,1.52,1.61,1.27,-0.287,0.414
TCAAATAGGTAAAAGGTGAAAGTCGGTGTGGTAA,2.23,1.93,0.419,2.06,-0.106,5.45,8.26,8.33,8.45,9.13
AATACAGGGTCACTAGGCCACAGTAGGTACGAAT,6.38,4.76,1.17,4.02,1.04,6.17,8.82,7.43,4.24,6.72
TCTATTAGTTGATTAGGGCAAGCGAAACAGCGGA,0.582,0.347,0.126,0.37,0.284,0.756,-0.0527,2.03,3.67,2.81
ATCGAAAGCTCGTGAGGTGAGTATACAGAAAGGC,-0.207,-0.537,-0.718,-0.546,-0.682,-0.128,0.416,0.00274,0.112,-0.368
TCGAATAGGTTAGTCGGGGCATTCAGCCAACATA,0.693,0.608,-0.0621,1.02,-0.284,1.29,0.133,1.54,2.74,1.94
AAAATGAGGTTACCAAAGATCAGGGAAACGCTTG,2.21,6.37,-0.0548,3.4,-0.136,3.71,3.49,3.24,1.2,2.53
CCGAGTAGGTTATGAGGCATTCAGGCAACGGTGA,-0.0177,0.0841,-0.0523,-0.158,-0.156,1.02,1.3,2.22,0.331,1.44
CGTCCAAGGTCAATGCTAGGTCAGTGAAAGCATT,6.67,5.72,2.67,3.98,0.958,5.11,4.02,4.74,1.16,3.17
CCTAGTTTGTCAAGGTCACACACGCTATAGGTAC,4.49,4.38,3.27,3.87,1.42,4.14,2.44,2.78,0.971,1.93
ATCGAAAGGTCGTGAGGTGCGTATACAGAAAGGC,5.17,3.73,-0.157,2.99,-0.0634,5.18,3.39,3.76,1.13,2.4
CTAGCAAGGTGAACAAGGTCGTTGATTACTATTC,1.2,1.17,-0.0996,1.45,-1.03,2.39,0.843,1.3,0.0127,0.796
TCTATTAGTTAATTAGGGCAACCGAAACAGCGGA,0.524,0.526,0.315,0.637,0.558,2.73,2.2,2.94,3.88,3.37
AGCATGAGGTTACCAAAGATCAGGGAAACGCTTG,1.94,6.48,0.0616,3.13,-0.682,2.77,1.41,1.4,0.579,1.07
TCTATTAGTCGATTAGGGCAACCGAAACAGCGGA,0.523,0.509,0.385,0.608,0.293,0.759,0.292,2.12,3.61,2.99
CGAACTAGGTCATGCAGGACAGTGAATACATTGA,3.87,2.17,0.149,1.88,-0.2,4.66,7.65,6.21,3.69,5.66
ATCTCTAGGTAAAAGTTTAGTGAATCCCGAGGAT,0.336,0.276,0.317,0.0669,1.09,2.34,3.7,4.99,2.89,5.11
TCGAGTAGGTTAGGGGTATTCAGAATGGCGTCGA,0.347,0.298,-0.105,1.01,-0.0483,1.66,2.37,3.55,2.28,2.99
CCTTACGGGACAAGGTTATAGCACGGGTGGTACG,0.441,0.693,-0.25,0.134,-0.233,1.02,1.08,0.756,0.00492,0.323
TGAATGAGGTTCAAGATCAGGGAACGTGGCGTCG,0.995,0.96,-0.757,0.185,-0.0166,1.76,0.831,1.62,0.424,1.14
GGAACGAGGGCAAGTTGATCGCAGAGTTTGATGG,0.747,0.257,-0.518,0.128,-0.392,1.6,0.859,0.878,-0.211,0.517
TGAATGAGGTTATATGATCAGGGAACGTTGCAAA,1.85,1.48,-0.0351,1.25,0.134,2.97,1.44,1.76,1.05,1.45
ACAGACGGGTGATGAAGGTAACTCAGGCTATCAT,-0.328,-0.456,-0.165,-0.422,-0.384,-0.198,0.613,-0.161,0.108,-0.458
